# Test results from paper PMC7862700, “An all-to-all approach to the identification of sequence-specific readers for epigenetic DNA modifications on cytosine”.
# Key:
# Assay in all cases: DAPPL (digital affinity profiling via proximity ligation, sequencing); 10 mM Tris-HCl pH 7.5, 50 mM NaCl, 1 mM DTT, 4% glycerol, room temperature, 30 min; GST-TFs on glutathione beads, 16-mer random dsDNA library, 0.1% formaldehyde crosslink after washing; high values mean tight binding
# FEV = target: T1, FEV (Homo sapiens, UniProt Q99581 1-238); conditions: protein: recombinant; tags: N-terminal GST; dsDNA, one strand shown
# T1 sequence: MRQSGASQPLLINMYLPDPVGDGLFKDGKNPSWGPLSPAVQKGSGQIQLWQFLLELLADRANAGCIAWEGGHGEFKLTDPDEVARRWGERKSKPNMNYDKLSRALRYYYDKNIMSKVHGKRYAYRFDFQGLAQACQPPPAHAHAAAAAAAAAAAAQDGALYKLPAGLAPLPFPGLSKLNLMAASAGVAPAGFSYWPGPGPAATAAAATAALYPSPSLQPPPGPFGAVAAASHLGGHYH
# In short: (§1)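 Pools of DNA-barcoded human transcription factors, expressed in yeast as GST fusions on glutathione beads and combined with a tag-only sample, were incubated with 200 nmole of a 16-mer random double-stranded DNA library. Incubation took 30 min at room temperature in Tris/NaCl/DTT/glycerol buffer and was followed by washing, 0.1% formaldehyde crosslinking, proximity ligation (BsaI/T4 ligase, 1 h, 37 °C), PCR amplification and sequencing on an Illumina NextSeq500. Binding signal is the ratio of a hexamer's read frequency for a factor to its frequency for the tag-only sample.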
# ETV5 = ETV5 (Homo sapiens, UniProt P41161 1-510); conditions: protein: recombinant; tags: N-terminal GST; dsDNA, one strand shown
# ETV5, sequence (P41161 whole entry): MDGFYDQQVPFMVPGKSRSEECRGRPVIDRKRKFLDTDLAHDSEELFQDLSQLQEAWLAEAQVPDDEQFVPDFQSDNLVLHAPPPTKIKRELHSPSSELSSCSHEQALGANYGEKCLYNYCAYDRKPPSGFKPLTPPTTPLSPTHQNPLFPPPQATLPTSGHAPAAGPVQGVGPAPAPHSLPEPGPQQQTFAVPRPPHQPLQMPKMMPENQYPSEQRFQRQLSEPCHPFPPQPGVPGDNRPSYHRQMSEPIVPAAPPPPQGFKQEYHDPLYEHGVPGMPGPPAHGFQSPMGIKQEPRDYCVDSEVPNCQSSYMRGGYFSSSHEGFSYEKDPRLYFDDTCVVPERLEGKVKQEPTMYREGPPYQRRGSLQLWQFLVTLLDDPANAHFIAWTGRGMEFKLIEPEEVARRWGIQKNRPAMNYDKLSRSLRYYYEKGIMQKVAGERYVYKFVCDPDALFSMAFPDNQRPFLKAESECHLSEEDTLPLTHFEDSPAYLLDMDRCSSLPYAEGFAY
# In short: as §1
# HSF1 = HSF1 (Homo sapiens, UniProt Q00613 1-529); conditions: protein: recombinant; tags: N-terminal GST; chain copies: 3; dsDNA, one strand shown
# HSF1, sequence (Q00613 whole entry): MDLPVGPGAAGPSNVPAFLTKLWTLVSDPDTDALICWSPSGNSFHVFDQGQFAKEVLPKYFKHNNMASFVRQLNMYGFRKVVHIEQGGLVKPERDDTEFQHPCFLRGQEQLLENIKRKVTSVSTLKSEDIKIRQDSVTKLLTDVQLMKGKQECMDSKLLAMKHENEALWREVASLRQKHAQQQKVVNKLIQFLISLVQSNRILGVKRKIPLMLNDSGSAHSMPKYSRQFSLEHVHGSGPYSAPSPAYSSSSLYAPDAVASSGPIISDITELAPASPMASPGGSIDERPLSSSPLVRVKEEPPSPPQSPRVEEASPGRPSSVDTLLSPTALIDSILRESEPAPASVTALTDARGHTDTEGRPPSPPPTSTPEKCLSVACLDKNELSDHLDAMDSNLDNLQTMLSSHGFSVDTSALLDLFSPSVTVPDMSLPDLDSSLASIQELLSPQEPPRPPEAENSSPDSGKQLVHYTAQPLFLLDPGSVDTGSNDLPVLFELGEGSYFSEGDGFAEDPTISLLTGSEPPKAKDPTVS
# In short: as §1
# SPIC = target: T2, SPIC (Homo sapiens, UniProt Q8N5J4 1-248); conditions: protein: recombinant; tags: N-terminal GST; dsDNA, one strand shown
# T2 sequence: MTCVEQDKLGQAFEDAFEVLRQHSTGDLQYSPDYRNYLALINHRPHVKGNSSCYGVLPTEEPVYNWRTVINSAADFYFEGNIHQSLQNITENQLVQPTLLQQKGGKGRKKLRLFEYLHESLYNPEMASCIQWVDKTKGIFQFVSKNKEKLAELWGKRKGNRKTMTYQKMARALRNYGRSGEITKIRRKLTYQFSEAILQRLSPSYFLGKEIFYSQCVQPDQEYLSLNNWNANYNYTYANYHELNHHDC
# In short: as §1
# ELF4 = ELF4 (Homo sapiens, UniProt Q99607 1-663); conditions: protein: recombinant; tags: N-terminal GST; dsDNA, one strand shown
# ELF4, sequence (Q99607 whole entry): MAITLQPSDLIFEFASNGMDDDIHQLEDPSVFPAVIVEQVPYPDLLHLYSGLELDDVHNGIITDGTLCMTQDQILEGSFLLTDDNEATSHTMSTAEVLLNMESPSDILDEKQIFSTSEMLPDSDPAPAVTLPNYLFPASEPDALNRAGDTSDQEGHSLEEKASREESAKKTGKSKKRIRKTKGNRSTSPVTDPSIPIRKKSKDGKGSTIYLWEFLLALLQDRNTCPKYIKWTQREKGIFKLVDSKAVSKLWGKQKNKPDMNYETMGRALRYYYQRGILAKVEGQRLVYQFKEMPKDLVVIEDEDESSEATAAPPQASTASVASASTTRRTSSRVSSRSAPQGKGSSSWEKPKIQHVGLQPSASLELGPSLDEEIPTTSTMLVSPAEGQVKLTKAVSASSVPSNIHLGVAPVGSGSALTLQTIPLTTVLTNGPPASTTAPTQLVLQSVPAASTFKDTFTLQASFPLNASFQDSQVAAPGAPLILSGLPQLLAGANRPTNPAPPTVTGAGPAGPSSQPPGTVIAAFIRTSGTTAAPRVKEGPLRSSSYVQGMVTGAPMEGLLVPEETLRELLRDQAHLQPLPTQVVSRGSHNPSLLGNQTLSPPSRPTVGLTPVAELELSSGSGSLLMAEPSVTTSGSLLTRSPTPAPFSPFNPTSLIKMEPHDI
# In short: as §1
# ELK4 = target: T3, ELK4 (Homo sapiens, UniProt P28324-2 1-405); conditions: protein: recombinant; tags: N-terminal GST; dsDNA, one strand shown
# T3 sequence: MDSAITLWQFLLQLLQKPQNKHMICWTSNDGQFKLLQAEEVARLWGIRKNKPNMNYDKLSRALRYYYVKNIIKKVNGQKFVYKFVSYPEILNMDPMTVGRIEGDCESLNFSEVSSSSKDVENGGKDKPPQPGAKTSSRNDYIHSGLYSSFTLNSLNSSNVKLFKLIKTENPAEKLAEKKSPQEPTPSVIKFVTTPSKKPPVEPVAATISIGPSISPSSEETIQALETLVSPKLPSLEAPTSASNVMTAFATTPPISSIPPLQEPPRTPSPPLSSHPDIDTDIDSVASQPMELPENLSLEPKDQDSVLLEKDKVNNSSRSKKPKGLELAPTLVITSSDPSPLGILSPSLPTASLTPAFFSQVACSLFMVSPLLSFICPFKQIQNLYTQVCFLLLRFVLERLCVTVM
# In short: as §1
# ETV2 = target: T4, ETV2 (Homo sapiens, UniProt O00321 1-342); conditions: protein: recombinant; tags: N-terminal GST; dsDNA, one strand shown
# T4 sequence: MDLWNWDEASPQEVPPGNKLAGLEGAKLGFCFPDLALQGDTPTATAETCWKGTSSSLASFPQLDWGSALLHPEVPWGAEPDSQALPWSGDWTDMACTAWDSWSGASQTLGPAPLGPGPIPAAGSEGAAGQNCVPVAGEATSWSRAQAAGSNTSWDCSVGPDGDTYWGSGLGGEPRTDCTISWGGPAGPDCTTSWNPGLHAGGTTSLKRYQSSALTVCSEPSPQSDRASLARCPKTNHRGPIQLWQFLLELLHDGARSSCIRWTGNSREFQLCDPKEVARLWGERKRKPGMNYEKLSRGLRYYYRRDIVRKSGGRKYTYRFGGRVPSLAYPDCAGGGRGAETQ
# In short: as §1
# ELF3 = target: T5, ELF3 (Homo sapiens, UniProt P78545 1-371); conditions: protein: recombinant; tags: N-terminal GST; dsDNA, one strand shown
# T5 sequence: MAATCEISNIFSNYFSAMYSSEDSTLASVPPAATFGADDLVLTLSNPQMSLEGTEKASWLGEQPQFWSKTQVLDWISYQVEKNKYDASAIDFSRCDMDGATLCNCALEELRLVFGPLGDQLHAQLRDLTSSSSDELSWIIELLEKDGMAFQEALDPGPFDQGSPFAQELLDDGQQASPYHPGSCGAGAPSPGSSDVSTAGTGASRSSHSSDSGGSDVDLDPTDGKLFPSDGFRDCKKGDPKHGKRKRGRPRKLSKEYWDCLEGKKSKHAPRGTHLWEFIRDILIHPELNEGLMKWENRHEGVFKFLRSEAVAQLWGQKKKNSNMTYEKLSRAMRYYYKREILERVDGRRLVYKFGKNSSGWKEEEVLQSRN
# In short: as §1
# CRX = CRX (Homo sapiens, UniProt O43186 1-299); conditions: protein: recombinant; tags: N-terminal GST; dsDNA, one strand shown
# CRX, sequence (O43186 whole entry): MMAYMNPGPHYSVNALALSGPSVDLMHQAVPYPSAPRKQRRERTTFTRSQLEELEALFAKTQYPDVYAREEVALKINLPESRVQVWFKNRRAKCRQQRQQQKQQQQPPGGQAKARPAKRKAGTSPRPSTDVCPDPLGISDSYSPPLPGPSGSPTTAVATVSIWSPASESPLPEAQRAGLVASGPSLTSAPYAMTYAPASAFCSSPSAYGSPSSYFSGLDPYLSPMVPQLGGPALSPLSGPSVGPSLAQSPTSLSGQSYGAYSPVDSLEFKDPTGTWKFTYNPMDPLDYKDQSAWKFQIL
# In short: as §1
sequence,measurement,setting,value
TTCCCG,binding signal,FEV,"1.85 fold enrichment (6-mer frequency, TF over GST control)"
same,binding signal,ETV5,"2.08 fold enrichment (6-mer frequency, TF over GST control)"
same,binding signal,HSF1,"2.46 fold enrichment (6-mer frequency, TF over GST control)"
same,binding signal,SPIC,"1.91 fold enrichment (6-mer frequency, TF over GST control)"
same,binding signal,ELF4,"1.73 fold enrichment (6-mer frequency, TF over GST control)"
same,binding signal,ELK4,"1.69 fold enrichment (6-mer frequency, TF over GST control)"
same,binding signal,ETV2,"1.87 fold enrichment (6-mer frequency, TF over GST control)"
same,binding signal,ELF3,"1.64 fold enrichment (6-mer frequency, TF over GST control)"
same,binding signal,CRX,"1.7 fold enrichment (6-mer frequency, TF over GST control)"
